From the supplement of paper PMC10849652
Of roughly 7,900 targets only a part is listed; those with a hit were picked by preference. About 0.6% of all pairs of compound and target were hits.

Experiments:
Experiment in all cases: log2 fold change, soluble protein after heating vs DMSO (PISA); higher = thermal stabilisation; K562 cells, 10 uM, 30 min; active = over 0.2 and 3.5 SD of the protein, either way, in both replicates (recomputed)
[1] = compound: CS(=O)(=O)c1ccc(-c2cnc(N)c(C(=O)Nc3ccccc3)n2)cc1
Summary of the method: (§1)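 K562 cells at 2×10^6 cells/mL were exposed to 10 μM compound for 30 min, then aliquots were heated for 3 min across 48°C-58°C, pooled, and extracted in PBS containing 0.5% NP-40 at 4°C. The supernatant after 21,000xg for 90 min was taken as soluble protein and measured by TMTpro 16plex LC-MS/MS with channel sums equalised. Thermal stability is reported relative to control samples, with values from duplicates. Fold changes are given on a log2 scale.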

[2] = compound: C[C@@H](Oc1cc(-c2cnn(C3CCNCC3)c2)cnc1N)c1c(Cl)ccc(F)c1Cl [crizotinib]
Summary of the method: as §1

[3] = compound: C[C@@H]1COCCN1C2=NC(=NC(=C2)C3(CC3)S(=O)(=O)C)C4=C5C=CNC5=CC=C4
Summary of the method: as §1

[4] = compound: C[C@H](C1=CC=C(C=C1)C(=O)NC2=C3C=CNC3=NC=C2)N
Summary of the method: as §1

[5] = compound: C[C@H](Nc1ncnc2nc[nH]c12)c1cc2cccc(Cl)c2c(=O)n1-c1ccccc1 [duvelisib]
Summary of the method: as §1

[6] = compound: Cc1cc(Nc2cc(CN3CCOCC3)c3nc(C)c(Cc4ccc(Cl)cc4F)n3n2)n[nH]1 [gandotinib]
Summary of the method: as §1

[7] = compound: Cc1cc(Nc2cc(N3CCN(C)CC3)nc(Sc3ccc(NC(=O)C4CC4)cc3)n2)n[nH]1 [tozasertib]
Summary of the method: as §1

[8] = compound: Cc1cc(SCc2sc(-c3ccc(C(F)(F)F)cc3)nc2C)ccc1OCC(=O)O
Summary of the method: as §1

[9] = compound: Cc1ccc(-n2nc(C(C)(C)C)cc2NC(=O)Nc2ccc(OCCN3CCOCC3)c3ccccc23)cc1 [doramapimod]
Summary of the method: as §1

[10] = compound: Cc1ccc(C(=O)N(CCCN)[C@@H](c2nc3cc(Cl)ccc3c(=O)n2Cc2ccccc2)C(C)C)cc1 [ispinesib]
Summary of the method: as §1

[11] = compound: Cc1ccc(NC(=O)c2ccc(CN3CC[C@H](N(C)C)C3)c(C(F)(F)F)c2)cc1Nc1nccc(-c2cncnc2)n1 [bafetinib]
Summary of the method: as §1

[12] = compound: Cc1cccc(CC(=O)N2CCc3c2ccc(-c2cn(C)c4ncnc(N)c24)c3F)n1
Summary of the method: as §1

[13] = compound: Cc1cn(-c2cc(NC(=O)c3ccc(C)c(Nc4nccc(-c5cccnc5)n4)c3)cc(C(F)(F)F)c2)cn1 [nilotinib]
Summary of the method: as §1

[14] = compound: Cc1nc(Nc2n[nH]c3c2CN(C(=O)N[C@H](CN(C)C)c2ccccc2)C3(C)C)c2sccc2n1
Summary of the method: as §1

[15] = compound: Cc1nc(Nc2ncc(C(=O)Nc3c(C)cccc3Cl)s2)cc(N2CCN(CCO)CC2)n1 [dasatinib]
Summary of the method: as §1

[16] = compound: Cc1ncc(-c2ccnc(Nc3ccc(S(C)(=O)=O)cc3)n2)n1C(C)C
Summary of the method: as §1

[17] = compound: Cn1cc(-c2ccc3c(c2)CCN3C(=O)Cc2cccc(C(F)(F)F)c2)c2c(N)ncnc21
Summary of the method: as §1

[18] = compound: Cn1cc(-c2ccc3nnc(C(F)(F)c4ccc5ncccc5c4)n3n2)cn1
Summary of the method: as §1

[19] = compound: Cn1cncc1[C@@](N)(c1ccc(Cl)cc1)c1ccc2c(c1)c(-c1cccc(Cl)c1)cc(=O)n2C [tipifarnib]
Summary of the method: as §1

[20] = compound: FC(F)(F)c1ccc(/C=C/c2nc(COc3ccc(CCCCn4ccnn4)cc3)co2)cc1 [mubritinib]
Summary of the method: as §1

Measured: log2 fold change

SACM1L (UniProt Q9NTJ5)
UniProt Q9NTJ5, sequence (Q9NTJ5 whole entry, looked up): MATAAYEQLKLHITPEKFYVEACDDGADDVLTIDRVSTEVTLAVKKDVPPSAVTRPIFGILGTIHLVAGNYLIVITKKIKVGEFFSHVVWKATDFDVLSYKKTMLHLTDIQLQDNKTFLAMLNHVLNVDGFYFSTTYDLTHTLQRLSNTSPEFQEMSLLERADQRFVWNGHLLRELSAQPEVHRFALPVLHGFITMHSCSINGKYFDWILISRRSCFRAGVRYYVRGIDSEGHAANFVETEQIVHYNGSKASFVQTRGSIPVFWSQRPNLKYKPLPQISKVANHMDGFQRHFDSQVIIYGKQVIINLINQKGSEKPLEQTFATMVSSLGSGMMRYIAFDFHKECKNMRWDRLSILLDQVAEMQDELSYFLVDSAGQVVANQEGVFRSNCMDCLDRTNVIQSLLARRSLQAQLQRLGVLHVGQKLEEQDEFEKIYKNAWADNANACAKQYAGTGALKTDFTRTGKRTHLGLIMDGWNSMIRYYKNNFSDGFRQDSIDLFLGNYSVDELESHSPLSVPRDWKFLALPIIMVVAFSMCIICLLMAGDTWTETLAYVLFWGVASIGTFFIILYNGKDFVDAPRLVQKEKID
inactive: [1] 0.026 | [2] 0 | [3] 0.062 | [4] -0.094 | [5] 0.031 | [6] -0.065 | [7] 0.058 | [8] 0.005 | [9] -0.055 | [10] -0.096 | [11] -0.011 | [12] -0.022 | [13] 0.044 | [14] -0.002 | [15] 0.012 | [16] 0.012 | [17] -0.009 | [18] 0 | [19] -0.024 | [20] -0.002

RSF1 (UniProt Q96T23)
UniProt Q96T23, sequence (Q96T23 whole entry, looked up): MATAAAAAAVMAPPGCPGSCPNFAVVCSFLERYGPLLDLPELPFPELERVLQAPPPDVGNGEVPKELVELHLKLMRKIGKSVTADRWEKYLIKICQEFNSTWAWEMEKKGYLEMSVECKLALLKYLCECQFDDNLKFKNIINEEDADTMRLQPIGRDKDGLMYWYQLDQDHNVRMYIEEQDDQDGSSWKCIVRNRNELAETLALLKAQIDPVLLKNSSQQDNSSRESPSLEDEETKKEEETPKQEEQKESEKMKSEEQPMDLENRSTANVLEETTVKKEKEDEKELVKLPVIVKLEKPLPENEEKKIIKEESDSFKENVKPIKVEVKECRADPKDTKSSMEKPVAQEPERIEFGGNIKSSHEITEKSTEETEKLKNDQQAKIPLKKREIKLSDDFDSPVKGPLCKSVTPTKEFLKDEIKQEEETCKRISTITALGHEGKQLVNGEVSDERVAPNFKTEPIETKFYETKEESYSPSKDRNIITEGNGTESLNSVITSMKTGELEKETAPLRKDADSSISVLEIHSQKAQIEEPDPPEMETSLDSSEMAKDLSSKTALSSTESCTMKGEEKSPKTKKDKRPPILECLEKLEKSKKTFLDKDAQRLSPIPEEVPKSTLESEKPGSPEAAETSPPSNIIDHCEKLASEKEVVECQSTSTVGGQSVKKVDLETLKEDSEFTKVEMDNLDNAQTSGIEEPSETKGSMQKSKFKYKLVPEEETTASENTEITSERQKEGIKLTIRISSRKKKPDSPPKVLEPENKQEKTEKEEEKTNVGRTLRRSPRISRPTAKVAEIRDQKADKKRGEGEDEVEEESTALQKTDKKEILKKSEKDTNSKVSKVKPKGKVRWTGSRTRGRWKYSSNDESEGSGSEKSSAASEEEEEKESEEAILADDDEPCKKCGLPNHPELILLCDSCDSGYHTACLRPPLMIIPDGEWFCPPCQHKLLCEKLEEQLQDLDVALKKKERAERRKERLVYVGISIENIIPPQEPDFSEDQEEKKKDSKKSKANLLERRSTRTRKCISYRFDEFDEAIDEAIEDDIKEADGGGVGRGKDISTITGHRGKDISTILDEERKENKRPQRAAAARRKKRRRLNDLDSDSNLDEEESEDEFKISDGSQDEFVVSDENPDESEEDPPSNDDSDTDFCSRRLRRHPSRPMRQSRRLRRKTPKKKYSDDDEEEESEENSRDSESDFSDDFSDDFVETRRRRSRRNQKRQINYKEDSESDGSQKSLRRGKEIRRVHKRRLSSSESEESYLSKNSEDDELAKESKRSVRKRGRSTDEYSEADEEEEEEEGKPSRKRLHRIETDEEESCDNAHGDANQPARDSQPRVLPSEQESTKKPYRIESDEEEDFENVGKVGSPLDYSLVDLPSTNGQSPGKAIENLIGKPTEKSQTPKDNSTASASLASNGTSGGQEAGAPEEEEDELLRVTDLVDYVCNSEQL
inactive: [1] 0.056 | [2] -0.054 | [3] -0.002 | [4] -0.058 | [5] 0.108 | [6] -0.104 | [7] 0.228 | [8] 0.194 | [9] 0.043 | [10] 0.087 | [11] 0.117 | [12] -0.027 | [13] 0.087 | [14] -0.102 | [15] -0.082 | [16] -0.096 | [17] 0.046 | [18] 0.079 | [19] -0.222 | [20] 0.237

RUFY1 (UniProt Q96T51)
UniProt Q96T51, sequence (Q96T51 whole entry, looked up): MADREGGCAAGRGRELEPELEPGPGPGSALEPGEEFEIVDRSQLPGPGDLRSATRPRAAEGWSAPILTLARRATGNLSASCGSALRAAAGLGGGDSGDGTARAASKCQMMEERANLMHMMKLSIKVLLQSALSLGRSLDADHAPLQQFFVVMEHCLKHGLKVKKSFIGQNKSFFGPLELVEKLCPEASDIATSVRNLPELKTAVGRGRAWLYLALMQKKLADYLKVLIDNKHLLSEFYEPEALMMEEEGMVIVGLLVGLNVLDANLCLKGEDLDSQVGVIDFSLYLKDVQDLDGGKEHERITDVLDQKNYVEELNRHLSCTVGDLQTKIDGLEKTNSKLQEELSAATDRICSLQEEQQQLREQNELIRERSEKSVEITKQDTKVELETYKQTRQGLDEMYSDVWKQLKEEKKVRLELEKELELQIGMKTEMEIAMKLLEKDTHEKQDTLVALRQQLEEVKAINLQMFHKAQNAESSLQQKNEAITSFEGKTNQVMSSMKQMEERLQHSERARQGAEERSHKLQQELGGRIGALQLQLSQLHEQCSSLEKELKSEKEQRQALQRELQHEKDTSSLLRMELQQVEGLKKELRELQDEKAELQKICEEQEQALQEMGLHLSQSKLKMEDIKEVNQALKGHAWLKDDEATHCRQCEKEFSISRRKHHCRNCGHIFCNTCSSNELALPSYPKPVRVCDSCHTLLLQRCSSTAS
inactive: [1] -0.04 | [2] -0.003 | [3] -0.034 | [4] 0.075 | [5] -0.005 | [6] -0.029 | [7] 0.166 | [8] 0.118 | [9] 0.032 | [10] -0.065 | [11] -0.052 | [12] 0.077 | [13] -0.066 | [14] -0.086 | [15] -0.11 | [16] 0.067 | [17] -0.061 | [18] 0.05 | [19] -0.062 | [20] -0.001

RPS2 (UniProt P15880)
inactive: [1] -0.045 | [2] 0.043 | [3] -0.369 | [4] 0.286 | [5] -0.162 | [6] 0.202 | [7] -0.007 | [8] 0.007 | [9] 0.131 | [10] -0.162 | [11] 0.284 | [12] 0 | [13] 0 | [14] 0.198 | [15] 0.13 | [16] -0.035 | [17] -0.216 | [18] -0.105 | [19] 0.077 | [20] -0.095

RNPS1 (UniProt Q15287)
UniProt Q15287, sequence (Q15287 whole entry, looked up): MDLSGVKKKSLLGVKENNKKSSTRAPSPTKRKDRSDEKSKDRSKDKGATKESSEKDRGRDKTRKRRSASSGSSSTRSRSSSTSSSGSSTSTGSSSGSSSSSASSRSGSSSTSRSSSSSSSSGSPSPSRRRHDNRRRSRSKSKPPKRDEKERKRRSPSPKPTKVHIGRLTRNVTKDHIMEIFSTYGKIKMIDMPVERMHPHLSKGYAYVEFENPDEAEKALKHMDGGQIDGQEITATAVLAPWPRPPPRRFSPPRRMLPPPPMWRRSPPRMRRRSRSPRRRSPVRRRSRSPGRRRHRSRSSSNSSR
active: [14] -0.62
inactive: [1] 0.018 | [2] -0.109 | [3] 0.114 | [4] -0.019 | [5] -0.091 | [6] 0.089 | [7] 0.108 | [8] -0.028 | [9] -0.104 | [10] 0.042 | [11] -0.073 | [12] -0.032 | [13] -0.035 | [15] -0.007 | [16] -0.12 | [17] -0.037 | [18] 0.011 | [19] -0.084 | [20] 0.003

RBM39 (UniProt Q14498)
UniProt Q14498, sequence (Q14498 whole entry, looked up): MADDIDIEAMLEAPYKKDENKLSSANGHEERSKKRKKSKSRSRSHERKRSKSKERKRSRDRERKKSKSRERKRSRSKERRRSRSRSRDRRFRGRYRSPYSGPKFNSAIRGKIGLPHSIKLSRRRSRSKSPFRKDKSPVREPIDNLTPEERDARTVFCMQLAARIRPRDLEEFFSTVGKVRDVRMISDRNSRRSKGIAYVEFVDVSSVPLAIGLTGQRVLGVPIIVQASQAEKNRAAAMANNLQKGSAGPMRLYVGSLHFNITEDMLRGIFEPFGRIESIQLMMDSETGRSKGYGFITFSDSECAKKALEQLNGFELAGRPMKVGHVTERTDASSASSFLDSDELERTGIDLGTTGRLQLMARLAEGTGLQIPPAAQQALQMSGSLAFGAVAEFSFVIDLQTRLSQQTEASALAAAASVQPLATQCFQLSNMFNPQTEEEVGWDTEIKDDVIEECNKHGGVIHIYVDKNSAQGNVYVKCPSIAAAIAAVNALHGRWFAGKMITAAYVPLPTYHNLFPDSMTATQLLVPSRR
active: [14] -1.03
inactive: [1] -0.043 | [2] -0.114 | [3] 0.033 | [4] -0.01 | [5] -0.012 | [6] -0.052 | [7] 0.081 | [8] 0.036 | [9] -0.02 | [10] -0.032 | [11] 0.046 | [12] 0.082 | [13] -0.027 | [15] -0.1 | [16] 0.055 | [17] -0.041 | [18] -0.012 | [19] -0.03 | [20] -0.043

RPS21 (UniProt P63220)
inactive: [1] -0.053 | [2] 0.141 | [3] -0.108 | [4] 0.044 | [5] -0.001 | [6] 0.048 | [7] -0.005 | [8] -0.004 | [9] -0.022 | [10] 0.015 | [11] 0.087 | [12] -0.057 | [13] 0.011 | [14] 0.072 | [15] 0.1 | [16] -0.012 | [17] -0.009 | [18] -0.004 | [19] 0.017 | [20] 0.002

RPS4X (UniProt P62701)
inactive: [1] -0.027 | [2] 0.021 | [3] -0.378 | [4] 0.333 | [5] -0.211 | [6] 0.264 | [7] 0.039 | [8] -0.023 | [9] 0.18 | [10] -0.141 | [11] 0.332 | [12] 0 | [13] 0.051 | [14] 0.206 | [15] 0.061 | [16] -0.048 | [17] -0.251 | [18] -0.079 | [19] 0.112 | [20] -0.105
